Among the data in PubChem BioAssay AID2018 (Sanford-Burnham Center for Chemical Genomics, 2009) are inhibition values, retold here.

Hit rate of the full screen: of about 1,200 compounds, about 600 (50%) were called active. So high a share suggests a set chosen from earlier hits. The list shows a part of the results. Results with a measured potency or affinity are listed apart. A number with no mark means an inactive call. No stated cut-off is given here; in the data, active means inhibition above about 42%; inactive means the rest.

Chain of SUMO-conjugating enzyme UBC9 (Homo sapiens) (P63279 whole entry, looked up): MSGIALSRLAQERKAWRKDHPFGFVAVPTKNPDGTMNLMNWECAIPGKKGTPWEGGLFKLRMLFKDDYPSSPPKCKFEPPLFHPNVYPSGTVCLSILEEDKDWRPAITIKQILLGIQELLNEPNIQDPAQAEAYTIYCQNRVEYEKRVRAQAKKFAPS

The assay addresses SUMO-conjugating enzyme UBC9 (Homo sapiens) (UniProt P63279). The assay can be described thus: SUMOylation inhibitor hit validation, confirmation, SUMOylation inhibitor project, biochemical, AlphaScreen (AID 2018). The following applies: AlphaScreen in vitro SUMOylation assay; at 35 µM; stronger effect = higher value. Background: Alpha assays give light when donor and acceptor beads are brought close together.
Turning to `O=C(Nc1ccccc1)Nc1ccno1`, the inhibition (usually the change of the read-out against control, counted positive when it falls) was -7.1%.

Turning to `Cc1ccc(N=Nc2c(N)[nH]n3c(=O)cc(C)nc23)cc1`, the inhibition is 37.3%. Consider `CCN(CC)C(=O)c1sc2nc(-c3ccncc3)[nH]c(=O)c2c1C`, for which the inhibition was 0.7%. In the case of `Nc1ccc2nn(-c3ccccc3)nc2c1`, the inhibition is 68.1% (active). Regarding `CCN(CC(=O)c1c(N)n(C)c(=O)n(C)c1=O)c1cccc2ccccc12`, the inhibition is -12.9%.

In the case of `COc1ccc2c(C)c(C(=O)NCC(C)O)oc2c1OC` (stereo unspecified), the inhibition was 6.4%. Consider `O=C(CNc1cccc2ccccc12)N/N=C/c1ccc([N+](=O)[O-])o1`, for which the inhibition was 37.5%. Consider `O=C(Nc1ccc(N2CCOCC2)c2nonc12)C1CCCC1`, for which the inhibition is 24%. As for `O=C(CCCN1C(=O)/C(=C/c2ccco2)SC1=S)Nc1ccccc1C(=O)O`, the inhibition is 76.9% (active). `Nc1c(C(=O)NCc2ccco2)c2nc3ccccc3nc2n1CCc1ccccc1F`: the inhibition is 2.7%. As to `Cc1ccc(N2CCN(Cc3ccccc3)CC2=O)c(C)c1`, the inhibition is 18.7%.

Take `CC(NC(=O)Nc1ccc(O)cc1)(C(F)(F)F)C(F)(F)F`: the inhibition is 1.3%. Take `Fc1ccc(NC(=S)Nc2cccc3ccccc23)cc1`: the inhibition is -2.8%. For the molecule `Cc1[nH]n(-c2ccccc2)c(=O)c1C(c1ccc(C(=O)O)cc1)c1c(C)[nH]n(-c2ccccc2)c1=O`, the inhibition is 41.6%. Regarding `CCOC(=O)N1CCC(c2cc(=O)n(-c3ccccc3)[nH]2)CC1`, the inhibition was 16.1%. On to `O=C(CC1Nc2cccc3cccc(c23)NC1=O)Nc1ccccc1` (stereo unspecified), for which the inhibition was 30.7%.

Turning to `Cc1occc1C(=O)N1CCN(c2ccccc2)CC1`, the inhibition is 19.6%. Turning to `COc1cc2c(cc1OC)C(C)=NC1(CCCCC1)C2`, the inhibition was -0.1%. Turning to `CN1C(=O)N(C)c2ccc(C=O)c3cccc1c23`, the inhibition is 22.2%. As to `Oc1ccc2ccccc2c1C=Nc1ccc(Cl)cn1`, the inhibition was 26.1%.

For the molecule `CCCCCC(=O)Nc1ccc(-c2cn3cccnc3n2)cc1`, the inhibition was 10.6%. In the case of `Cc1ccc(-n2nc(C)c3c2OC(N)=C(C#N)C3c2ccoc2)cc1` (stereo unspecified), the inhibition was 69% (active). For the molecule `CCn1c2ccccc2c2c3ncc4cccn4c3ccc21`, the inhibition was -74.8%. The result for `Cc1ccc(C)c(S(=O)(=O)C(C#N)c2nc3ccccc3nc2N2CCCC2)c1` (stereo unspecified) reads 44.3% (active). Take `O=C(NCc1ccc(F)cc1)C(=O)c1cn(CC(=O)N2CCCC2)c2ccccc12`: the inhibition is 11.6%. The result for `O=C1C(NS(=O)(=O)c2cccs2)=C(N2CCN(c3cccc(C(F)(F)F)c3)CC2)C(=O)c2ccccc21` reads 88.2% (active). On to `CC(=O)Oc1c(/C=C(\C#N)C(N)=O)[nH]c2ccccc12`, for which the inhibition was 21.9%. With `Oc1c(C=Nc2cccc3nsnc23)ccc2ccccc12`, the inhibition was 98% (active). With `O=C(Nc1cccnc1)c1cc2cc(Br)ccc2oc1=O`, the inhibition was 34.9%. Regarding `CCOC(=O)N1CCN(C(=O)c2cccn3c(=O)c4cc(Cl)ccc4nc23)CC1`, the inhibition was 11%.

Consider `COC12NC(=O)N(C)C1(OC)C(=O)N(C)C(=O)N2C` (stereo unspecified), for which the inhibition was -6.8%. Take `Nc1nnc(-c2cc3c(ccc4ccccc43)oc2=O)s1`: the inhibition was 46.1% (active). As to `COc1ccc(CCN2Cc3c(cccc3[N+](=O)[O-])C2=O)cc1OC`, the inhibition is -5.8%. `COCCNC(=O)Nc1ccc2nc(-c3ccco3)c(-c3ccco3)nc2c1`: the inhibition was 102% (active).

As to `CCOc1cc(CNc2cccc3ccccc23)cc(Br)c1OCC(=O)NC(C)(C)C`, the inhibition was -1.9%. As to `O=C(NC1(O)C(=O)c2ccccc2C1=O)c1ccccc1`, the inhibition is 101% (active).

For the molecule `Oc1ccc(NCc2cccc(OCc3ccccc3)c2)cc1`, the inhibition was 81.1% (active).

Regarding `CCCCN1Cc2c(nc3cc(-c4ccco4)[nH]n3c2=O)C1=O`, the inhibition is 4.3%. In the case of `COc1ccc2c(c1)Cc1sc(NC(=O)c3ccco3)nc1-2`, the inhibition is 40.3%. For the molecule `NC(=O)N/N=C/c1ccc2cccc(OCc3ccccc3)c2n1`, the inhibition was 31.5%.

`COc1ccc(N(C)C(=O)Nc2ccc3nsnc3c2)cc1`: the inhibition is 7.7%.

Regarding `Cc1ccc(NC(=O)CN2C(=O)S/C(=C/c3ccc(-c4cc(C(=O)O)ccc4C)o3)C2=O)cc1C`, the inhibition was 101% (active). Regarding `O=C(O)CCCN1C(=O)/C(=C/C=C/c2ccco2)SC1=S`, the inhibition was 100% (active). As for `NC(=O)c1ccc(N=C2C(=O)Nc3ccc([N+](=O)[O-])cc32)cc1`, the inhibition is 102% (active). Turning to `CC(C)CC(=O)Nc1ccc(C(=O)Cn2nc(C(=O)O)c3ccccc3c2=O)cc1`, the inhibition was 36%. `Fc1ccc(NC(=S)Nc2ccc3nccnc3c2)cc1`: the inhibition was 25%. With `CCOc1ccc(N2CC(C(=O)NCc3ccc(F)cc3)CC2=O)cc1` (stereo unspecified), the inhibition was 6.3%.

Regarding `CN(C)c1ccc(C(=O)/C=C/c2ccco2)cc1`, the inhibition is 10.9%. Regarding `CC1=NN(c2ccc(C)cc2C)C(=O)C1C(c1cccc(O)c1)C1C(=O)N(c2ccc(C)cc2C)N=C1C` (stereo unspecified), the inhibition is 81.1% (active). Consider `O=C(NC(=S)Nc1cccc2c(O)cccc12)c1ccco1`, for which the inhibition was 41.6%.

With `CCC(C)(C)n1nnnc1CN(Cc1cc2cc(OC)c(OC)cc2[nH]c1=O)C1CCCC1`, the inhibition was 2.2%. On to `COc1ccc(NC(=S)Nc2ccc3nsnc3c2)cc1`, for which the inhibition is 101% (active).

Regarding `CCc1cccc(NC(=S)Nc2cccc3ccccc23)c1`, the inhibition was 15%. `CCCCn1c(=O)[nH]c2nc3cc(N)ccc3nc2c1=O`: the inhibition was 9.9%.

For the molecule `CCOCCCNC1=C(Cl)C(=O)c2ccccc2C1=O`, the inhibition is 90.1% (active). As for `CCOC(=O)c1c(NC(=O)C2C3C=CC(CC3)C2C(=O)O)sc(C)c1CC` (stereo unspecified), the inhibition was 20%.

As for `O=C(Cn1nnc2ccccc21)NCc1ccccc1`, the inhibition is 4.8%. Turning to `C=CCn1c(N)c(C(=O)Nc2cccc(C)c2)c2nc3ccccc3nc21`, the inhibition is 8.9%. The result for `O=C1CCN(c2ncccc2[N+](=O)[O-])CC1` reads -9.6%. In the case of `COC(=O)c1scc(C)c1NC(=O)C(Cl)c1ccccc1` (stereo unspecified), the inhibition was -8.2%. The result for `C=CCNc1nc(NCc2ccccc2)c(C#N)c2c1CN(C)CC2` reads 36.6%; that for `COC1=C(Nc2ccccc2)C(=O)c2ccccc2C1=O`, 93% (active). The result for `Cc1ccc(C)c(S(=O)(=O)C(C#N)c2nc3ccccc3nc2N2CCOCC2)c1` (stereo unspecified) reads 9.2%; that for `O=C1NC(=O)c2cc(NC(=O)C3CCCCC3)ccc21`, 8.7%. In the case of `CN(C)c1cccc2cccc(N(C)C)c12`, the inhibition was 3.1%. Take `CCOC(=O)c1c(C)oc2c1c(C=NCCO)c(O)c1ccccc12`: the inhibition was 99.7% (active).
